The values below come from PubChem BioAssay (EPA / NIEHS).

Several values for one entry are separate records, joined by “and”; a condition that tells them apart may be missing. Equal values may be shown once. Records with an inconclusive call do not appear. More than one record can exist for a structure, and the calls need not agree. Activity calls are given as the source filed them. The calls were made as follows: active = hit-call score of the fitted dose curve at least 0.9, where 1 is the maximum; inconclusive = response in the unintended direction; inactive = score below 0.9.

The AC50 is the midpoint of the concentration-response curve, whichever way the signal moves.

The nature of this assay: TOX21_p53_BLA_p2_viability: Viability Assessment in the Tox21 HCT-116 p53 Agonism Beta-lactamase Assay, Phase 2 (AID 2283591).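 Also: compound exposure lasted 16 h at 37 °C; actives lower the ATP signal meaning cytotoxicity.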 An excerpt: TOX21_p53_BLA_p2 is a cell-based, single-readout assay that uses HCT116, a human intestinal cell line, […] in a 1536-well plate.TOX21_p53_BLA_p2_viability is an assay readout measuring cellular ATP content and detected with CellTiter-Glo Luciferase-coupled ATP quantitation.TOX21_p53_BLA_p2_viability used a type of viability reporter where loss-of-signal activity can be used to understand changes in the cell viability. Furthermore, this assay endpoint can be referred to as a secondary readout, because this assay has produced multiple assay endpoints where this one serves a viability function. To generalize the intended target to other relatable targets, this assay endpoint is annotated to the cell cycle intended target family, where the subfamily is cytotoxicity.
Thawing Method: Place 14 mL of pre-warmed thaw medium into a 15 mL of conical tub. Remove the vial of cells to be thawed from liquid nitrogen and thaw rapidly by placing at 37C in a water bath with gentle agitation for 1-2 minutes. Decontaminate the vial by wiping with 70% ethanol before opening in a biological safety cabinet. Transfer the vial contents drop-wise into 14 mL of thaw medium in a sterile 15-mL conical tub. Centrifuge cells at 900 rpm for 4 minutes and resuspend in thaw medium. Transfer contents to the T75 tissue culture flask containing Thaw Medium and place flask in a humidified 37C/5% CO2 incubator. Switch to growth medium at first passage.Propagation Method: Aspirate medium, rinse once in DPBS, add 0.25% Trypsin/EDTA and swirl to coat the cell evenly. Add an equal volume of Growth Medium to inactivate Trypsin after 2-3 minutes incubation at 37C. Centrifuge cells at 900 rpm for 4 minutes and resuspend in growth medium. Cell should be passage or fed at least twice a week.Assay Protocol: Harvest cells from culture in growth medium and resuspend in assay medium. 2.2 Dispense 4000 cells/5 uL/well into 1536-well black/clear bottom plates using a Multidrop dispenser. After the cells were incubated at 37C for 5 hours, 23 nL of compounds dissolved in DMSO were transferred to the assay plate by a PinTool resulting in a 217-fold dilution. Incubate the plates for 16 hours at 37C, 5% CO2. Add 1 uL of 6X LiveBLAzer FRET B/G (CCF4-AM) Substrate Mixture to each well using a BioRAPTR dispenser and incubate the plates at room temperature for 2 hours. Measure fluorescence intensity at 460 and 530 nm emission and 405 nm excitation by an Envision detector. Data is expressed as the ratio of 460nm/530nm emissions. Add 4 uL of Cell-titer Glo to each well using BioRAPTR and incubate the plates at room temperature for […]. For cell viability readout that measures cytotoxicity, 4 ul/well of CellTiter-Glo reagent was added into the assay plates using a Flying Reagent Dispenser. After 30 min incubation at room temperature, the luminescence intensity in the plates was measured using a ViewLux plate reader.
For `COP(=S)(OC)Oc1ccc([N+](=O)[O-])cc1`, the outcome was inactive.

Turning to `CC1(c2ccc(Oc3ccccc3)cc2)OC(=O)N(Nc2ccccc2)C1=O` (stereo not given), the compound was classed as inactive.

`OCCOc1ccccc1`: the outcome was inactive.

Regarding `COc1nn(CSP(=S)(OC)OC)c(=O)s1`, the result was inactive.

As for `CN1CSC(=S)N(C)C1`, the compound was classed as inactive.

For the compound `O=C(O)CCCOc1ccc(Cl)cc1Cl`, the compound was classed as inactive.

On to `N#Cc1c(Cl)c(Cl)c(Cl)c(C#N)c1Cl`, for which the result was inactive and the AC50 is 22.5 µM (active).

For the compound `CC(C)(C)C(O)C(Oc1ccc(Cl)cc1)n1cncn1` (stereo not given), the result was inactive.

Regarding `O=S(=O)(O)C(F)(F)C(F)(F)C(F)(F)C(F)(F)C(F)(F)C(F)(F)C(F)(F)C(F)(F)F`, the result was inactive and the AC50 is 46.1 µM (active).

In the case of `CNC(=O)Oc1ccccc1OC(C)C`, the compound was called inactive.

As for `CC[C@H](C)[C@H]1O[C@]2(C=C[C@@H]1C)C[C@@H]1C[C@@H](C/C=C(\C)[C@@H](O[C@H]3C[C@H](OC)[C@@H](O[C@H]4C[C@H](OC)[C@@H](O)[C@H](C)O4)[C@H](C)O3)[C@@H](C)/C=C/C=C3\CO[C@@H]4[C@H](O)C(C)=C[C@@H](C(=O)O1)[C@]34O)O2` (tested in a mixture with another compound), the AC50 is 9.13 µM (active) and 43.5 µM (active).

For `COC(=O)c1ccccc1CS(=O)(=O)NC(=O)Nc1nc(OC)cc(OC)n1`, the compound was classed as inactive.

In the case of `CCC(C)(NC(=O)c1cc(Cl)c(C)c(Cl)c1)C(=O)CCl` (stereo not given), the AC50 is 71.9 µM (active).

As to `O=C(O)C(F)(F)C(F)(F)C(F)(F)C(F)(F)C(F)(F)C(F)(F)C(F)(F)F`, the compound was classed as inactive.

In the case of `CCN(CC)C(=O)SCc1ccc(Cl)cc1`, the call was inactive.

`CC1(C)C(C=C(Cl)Cl)C1C(=O)OC(C#N)c1ccc(F)c(Oc2ccccc2)c1` (stereo not given): the outcome was inactive.

`CCc1ccc(C(=O)NN(C(=O)c2cc(C)cc(C)c2)C(C)(C)C)cc1`: the outcome was inactive.

As to `C[C@H]1[C@H](c2ccc(Cl)cc2)SC(=O)N1C(=O)NC1CCCCC1`, the outcome was inactive.

Take `O=[N+]([O-])c1c(Cl)c(Cl)c(Cl)c(Cl)c1Cl`: the outcome was inactive.

Regarding `ClC1C(Cl)C(Cl)C(Cl)C(Cl)C1Cl` (stereo not given), the compound was called inactive.

For the compound `CCC(C)(C)C(=O)OC1=C(c2ccc(Cl)cc2Cl)C(=O)OC12CCCCC2`, the call was inactive.

Consider `O=C1c2ccccc2C(=O)N1SC(Cl)(Cl)Cl`, for which the call was inactive.

`COC(=O)c1ccccc1S(=O)(=O)NC(=O)N(C)c1nc(C)nc(OC)n1`: the result was inactive.

For the compound `CC(C)(C)C(O)/C(=C\c1ccc(Cl)cc1Cl)n1cncn1` (stereo not given), the compound was called inactive.

`O=C(Nc1ccccc1)Nc1cnns1`: the result was inactive.

In the case of `COC(=O)c1ccccc1S(=O)(=O)NC(=O)Nc1nc(C)nc(OC)n1`, the outcome was inactive.

Consider `Oc1cc(Cl)ccc1Oc1ccc(Cl)cc1Cl`, for which the call was inactive and the AC50 was 31.6 µM (active).

With `Oc1ccc(Cl)cc1Cc1ccccc1`, the AC50 is 70.3 µM (active) and 66.7 µM (active).

With `COP(=S)(OC)Oc1ccc(SC)c(C)c1`, the compound was called inactive.

With `CCCN(CCOc1c(Cl)cc(Cl)cc1Cl)C(=O)n1ccnc1`, the compound was classed as inactive.

As to `O=S1OCC2C(CO1)C1(Cl)C(Cl)=C(Cl)C2(Cl)C1(Cl)Cl` (stereo not given), the AC50 was 46.1 µM (active) and 81.5 µM (active).

For the compound `O=C(O)COc1ccc(Cl)cc1Cl`, the compound was called inactive.
